About 2,800 (6%) of roughly 47,000 compounds were called active. No stated cut-off is given here; in the data, active means z-score above about 3 (passing the limit was not always enough); inactive means the rest. For the sample, actives were picked, then their nearest neighbours and some compounds at random.

The target in the test is Endoribonuclease Dicer (Homo sapiens) (UniProt Q9UPY3). In words: inhibitors of Dicer pre-microRNA processing, primary screen, biochemical, cat-ELCCA, chemiluminescence (AID 1347074).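 Further: plate controls were vehicle for no effect and no enzyme for full effect; higher signal means more uncleaved substrate so more Dicer inhibition.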 To be noted: cat-ELCCA pre-miR-21 Dicer processing, at 25 µM, active compounds read high.
Chain of Endoribonuclease Dicer (Homo sapiens) (Q9UPY3 whole entry, looked up): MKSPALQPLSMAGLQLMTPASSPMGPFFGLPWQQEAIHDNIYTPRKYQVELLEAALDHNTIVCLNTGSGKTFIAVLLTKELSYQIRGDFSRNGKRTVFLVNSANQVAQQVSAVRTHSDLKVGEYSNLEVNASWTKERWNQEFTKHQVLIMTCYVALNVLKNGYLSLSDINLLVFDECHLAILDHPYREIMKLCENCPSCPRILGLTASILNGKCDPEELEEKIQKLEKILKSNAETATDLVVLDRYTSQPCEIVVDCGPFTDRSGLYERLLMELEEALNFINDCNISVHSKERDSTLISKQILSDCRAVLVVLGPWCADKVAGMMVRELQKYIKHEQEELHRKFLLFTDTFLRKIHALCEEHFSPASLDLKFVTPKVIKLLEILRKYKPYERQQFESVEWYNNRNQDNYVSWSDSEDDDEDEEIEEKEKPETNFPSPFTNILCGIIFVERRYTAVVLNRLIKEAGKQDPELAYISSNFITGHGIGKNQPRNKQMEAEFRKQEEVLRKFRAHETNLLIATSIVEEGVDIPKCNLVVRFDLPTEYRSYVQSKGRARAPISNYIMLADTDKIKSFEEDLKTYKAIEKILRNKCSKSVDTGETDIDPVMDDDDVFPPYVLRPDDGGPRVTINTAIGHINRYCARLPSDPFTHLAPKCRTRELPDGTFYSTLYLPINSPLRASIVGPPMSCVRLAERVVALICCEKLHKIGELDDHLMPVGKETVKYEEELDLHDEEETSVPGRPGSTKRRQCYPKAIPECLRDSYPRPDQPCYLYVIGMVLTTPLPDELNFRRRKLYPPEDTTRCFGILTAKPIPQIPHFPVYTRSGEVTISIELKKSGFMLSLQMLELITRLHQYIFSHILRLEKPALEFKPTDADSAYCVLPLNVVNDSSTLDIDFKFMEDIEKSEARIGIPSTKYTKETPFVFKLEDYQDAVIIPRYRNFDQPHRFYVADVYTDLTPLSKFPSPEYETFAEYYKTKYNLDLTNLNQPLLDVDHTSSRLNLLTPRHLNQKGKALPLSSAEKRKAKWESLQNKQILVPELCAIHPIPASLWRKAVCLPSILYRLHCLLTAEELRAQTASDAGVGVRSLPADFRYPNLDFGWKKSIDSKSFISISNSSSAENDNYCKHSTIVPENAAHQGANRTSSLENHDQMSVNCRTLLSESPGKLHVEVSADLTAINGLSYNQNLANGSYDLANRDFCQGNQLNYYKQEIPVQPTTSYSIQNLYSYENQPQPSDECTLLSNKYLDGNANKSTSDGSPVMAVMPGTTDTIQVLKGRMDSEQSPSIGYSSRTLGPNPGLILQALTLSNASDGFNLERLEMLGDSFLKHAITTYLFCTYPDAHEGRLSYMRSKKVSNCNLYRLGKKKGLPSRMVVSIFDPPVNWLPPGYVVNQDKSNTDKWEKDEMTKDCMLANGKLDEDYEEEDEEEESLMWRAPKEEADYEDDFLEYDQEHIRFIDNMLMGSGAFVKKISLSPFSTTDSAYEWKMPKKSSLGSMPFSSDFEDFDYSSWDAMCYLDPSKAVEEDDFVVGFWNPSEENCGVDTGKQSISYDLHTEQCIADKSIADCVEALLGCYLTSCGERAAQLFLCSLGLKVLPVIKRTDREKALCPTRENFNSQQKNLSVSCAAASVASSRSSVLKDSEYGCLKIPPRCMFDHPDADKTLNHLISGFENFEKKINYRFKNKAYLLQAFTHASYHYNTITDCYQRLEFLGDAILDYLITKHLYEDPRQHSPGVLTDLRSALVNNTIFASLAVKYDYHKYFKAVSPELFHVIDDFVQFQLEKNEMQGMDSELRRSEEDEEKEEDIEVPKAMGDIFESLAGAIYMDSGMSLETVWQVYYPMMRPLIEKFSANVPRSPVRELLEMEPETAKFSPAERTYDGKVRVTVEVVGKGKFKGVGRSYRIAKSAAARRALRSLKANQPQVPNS
Regarding `CCCc1nnc(N2C(=O)c3oc4ccc(F)cc4c(=O)c3C2c2ccc(OC)cc2)s1` (stereo unspecified), the z-score is 1.52 (inactive). With `Cc1cc(NC(=O)CC(CC(=O)O)c2ccccc2)n(C)n1` (stereo unspecified) the figure was -1.02 (inactive); with `Cc1cc(O)cc(C)c1/C=C1\NC(=O)NC1=O`, 0.4 (inactive). With `Nc1nc(/C=C/c2ccc(O)cc2)nc(-c2ccccc2O)n1`, the z-score was 5.62 (active). With `COc1ccc(Cc2nc3c4c5c(sc4ncn3n2)CCCC5)cc1OC` the figure was 0.1 (inactive); with `COc1ccc2c(c1)CCCC2=Nc1ccccc1C(F)(F)F`, 4.81 (active); with `Cc1ccc2nc(Nc3ncc4c(n3)CC(C)(C)CC4=O)nc(C)c2c1`, 1.2 (inactive).

For the compound `COC(=O)c1c(NC(=O)COc2ccccc2)sc2c1CCCC2`, the z-score was 0.4 (inactive).

On to `Cc1ccc(C)c(-c2nc(C)sc2CC(=O)O)c1`, for which the z-score is 0.81 (inactive). With `CCc1ccc(C2C(C(=O)OC)=C(C)NC3=C2C(=O)CC(C)(C)C3)cc1` (stereo unspecified) the figure was 0.1 (inactive). To `COc1ccc(Nc2ncnc3sc(-c4ccccc4)cc23)c(OC)c1` belongs 8.39 (active); to `COc1ccc(N2CCN(Cc3nc4c(c(=O)n(C)c(=O)n4C)n3CC(=O)C(C)(C)C)CC2)cc1`, -2.02 (inactive). With `OCC(O)Cn1c2ccccc2c2ccccc21` (stereo unspecified) the figure was -0.45 (inactive); with `O=S(=O)(c1cc(Cl)c(Cl)cc1Cl)N1CCc2[nH]c3ccc(F)cc3c2C1`, -0.85 (inactive); with `CCOC(=O)Cn1c(Sc2nc3c(c(=O)n(C)c(=O)n3C)n2C)nc2ccccc21`, 2.22 (inactive). Take `C=CCSc1nc(Nc2ccc(Cl)cc2)c2cnc(N3CCOCC3)nc2n1`: the z-score is 0.68 (inactive).

`c1ccc(Nc2nc(-c3ccncc3)cs2)nc1`: the z-score was 2.79 (inactive).

Consider `CCCC1=NN(c2ccc(S(N)(=O)=O)cc2)C(=O)C1`, for which the z-score is -4.3 (inactive). To `CCOC(=O)/C(C#N)=C/N=C(N/N=C(\C)c1cc2ccccc2o1)SC` belongs -2.01 (inactive); to `CCOC(=O)c1c(C)oc2ccc(OCc3ccc(C(=O)OC)cc3)cc12`, 0.32 (inactive). With `CCOC(=O)c1cc(-c2ccccc2)sc1NC(=S)N1CCN(c2ccccc2)CC1` the figure was 1.09 (inactive); with `C(#CCN1CCCCC1)COC(c1ccccc1)c1ccccc1`, 4.06 (active); with `C#CC(CCN1CCCCC1)(OC)c1ccccc1` (stereo unspecified), -0.6 (inactive). As to `CCOC(=O)c1ccc(NCN2C(=O)c3ccccc3C2=O)cc1`, the z-score was 0.49 (inactive). With `Cc1ccc2nc(-c3cccnc3)[nH]c2c1` the figure was -0.74 (inactive); with `CSc1sc(C(=O)NNC(=S)Nc2ccccc2Cl)c2c1C(O)CCC2` (stereo unspecified), 6.52 (active). To `CC(=O)N1CCc2cc(NC(=S)Nc3ccccc3Cl)ccc21` belongs 0.03 (inactive). To `CCOC(=O)c1c(N/N=C\c2ccccc2O)n[nH]c1C` belongs 1.01 (inactive); to `Cc1onc(-c2ccccc2Cl)c1C(=O)OCC(=O)c1ccccc1`, 4.29 (active); to `CCCOc1ccc(N2C(=O)CC(N3CCC(C)CC3)C2=O)cc1` (stereo unspecified), 1.2 (inactive).

As for `Cc1ccc(S(=O)(=O)Nc2ccc3ncccc3c2)cc1`, the z-score was 0.32 (inactive). With `COc1cc(C)c(Cl)cc1S(=O)(=O)n1ccnc1` the figure was -0.35 (inactive); with `O=C(Nc1cccc(Br)c1)c1csc2c1CCCC2`, 5.59 (active).

On to `CCCNC(=O)NNC(=O)Cn1nnc(N2CCOCC2)n1`, for which the z-score is 11.9 (inactive).

For `CCOc1nc(-c2ccc(C)cc2)ccc1-c1noc(C)n1`, the z-score is 0.71 (inactive). Take `CSc1scc(NC(=O)Nc2cc(Cl)cc(Cl)c2)c1S(=O)(=O)C(C)C`: the z-score was 30.2 (active). To `NC(=O)c1c(NC(=O)CSc2nc3ccccc3o2)sc2c1CCC2` belongs 0.14 (inactive); to `COc1cccc(N2C(=O)C3ON(c4ccccc4)C(c4ccco4)C3C2=O)c1` (stereo unspecified), 1.03 (inactive).

For `O=c1ccn(C2CCCO2)c(=O)n1Cc1ccccc1F` (stereo unspecified), the z-score is 0.96 (inactive). As to `Cc1cc(C)c2c(c1)C(=O)C(c1cc(=O)c3ccccc3[nH]1)C2=O` (stereo unspecified), the z-score was 1.92 (inactive). To `O=C1N(c2ccccc2)C(=Nc2ccccc2)SC12CC2` belongs 4.33 (active); to `CCOCCOC(=O)C1=C(C)NC2=C(C(=O)CC(c3cccs3)C2)C1c1ccc(OC(C)=O)cc1` (stereo unspecified), 0.06 (inactive); to `C1=C(c2cccs2)CC(c2cccs2)=NN=C1c1cccs1`, 3.06 (active).

Regarding `O=C(Nc1ccccc1)Nc1ccc(C(F)(F)F)cn1`, the z-score is 0.31 (inactive). Regarding `CCOC(=O)c1cnn2c1nc(Oc1cc(C(F)(F)F)cc(C(F)(F)F)c1)c1ccccc12`, the z-score is -0.15 (inactive). To `CC1(C)CC(=O)C=C(Nc2ccccc2)C1` belongs 2.68 (inactive); to `Cc1ccc(C(=O)Nc2ccccc2Sc2nc3ccccc3c(C)c2C#N)cc1`, -1.01 (inactive); to `O=C(NCc1ccccc1)c1cc2sccc2s1`, 3.86 (active). On to `O=C(Nc1cccc(C(F)(F)F)c1)Nc1ccccc1SCc1ccc(Cl)cc1`, for which the z-score was -1.32 (inactive).

Consider `O=C1c2oc3ccccc3c(=O)c2C(c2ccccc2F)N1c1nncs1` (stereo unspecified), for which the z-score is -0.05 (inactive). As for `c1ccc(-c2cc(-c3ccccc3)[nH]n2)cc1`, the z-score is 0.74 (inactive). To `O=C(NCCc1c[nH]c2ccccc12)C(=O)NCC1CCCO1` (stereo unspecified) belongs -1.03 (inactive); to `COc1ccccc1C(=O)CC1(O)C(=O)Nc2ccc(Cl)cc21` (stereo unspecified), 6.27 (inactive); to `COC(=O)c1ccccc1-c1c2ccc(=O)cc-2oc2cc(O)ccc12`, 7.57 (active). To `O=C(c1cccs1)c1nn(-c2ccccc2)c2nc(=O)c(Cc3ccc(Cl)cc3)nn12` belongs -0.23 (inactive); to `CCc1ccc(C2c3c(oc4ccc(C)cc4c3=O)C(=O)N2c2nccs2)cc1` (stereo unspecified), 0.49 (inactive). With `CCOC(=O)C1=C(C)NC2=C(C(=O)c3ccccc32)C1c1cc(Br)c(OC)c(OC)c1` (stereo unspecified) the figure was 1.14 (inactive); with `O=C(O)C1CC(=O)N(Cc2ccccc2Cl)C1` (stereo unspecified), -1.02 (inactive).

On to `CSC(=Nc1ccccc1C(F)(F)F)N1CCCC1`, for which the z-score was 1.69 (inactive). With `COc1ccc(OC)c(NC(=O)Cn2cc(C(=O)C3CC3)c3ccccc32)c1` the figure was 0.03 (inactive); with `C/C(=N\NC1=NCCCN1)c1ccc(Cl)cc1`, -0.42 (inactive); with `Oc1ccccc1-c1nc(/C=C/c2cccs2)no1`, 2.56 (inactive). For the compound `N#Cc1cn(Cc2ccccc2Cl)c(=O)[nH]c1=O`, the z-score was 0.24 (inactive). With `O=C1c2cccnc2C(=O)N1c1ccc(-c2nc3ccccc3o2)cc1` the figure was 2.88 (inactive); with `COc1ccc(-c2csc3nc(-c4ccccc4F)oc(=O)c23)cc1OC`, 0.98 (inactive); with `CCOC(=O)Cc1csc(NC(=O)Nc2ccccc2)n1`, -0.51 (inactive). With `Cc1cc(Br)ccc1Nc1ncnc(N)n1` the figure was 0.67 (inactive); with `CC(C)NC(=S)N/N=C/c1ccn[nH]1`, 3.01 (active). To `Cc1ccc2nc(CCC(=O)O)[nH]c2c1` belongs 1.6 (inactive); to `O=C1CC(N2CCN(c3cccc(Cl)c3)CC2)C(=O)N1c1cccc(Cl)c1` (stereo unspecified), 0.79 (inactive). For the compound `FC(F)(F)c1cc(Cl)c2ncc(-c3ccc(Cl)c(Cl)c3)nc2c1`, the z-score was 1.2 (inactive). To `CCN(C(=S)Nc1c(C)cccc1C)c1ccccc1` belongs 3.03 (active); to `COC(=O)c1c(C)oc2ccc(N(C(=O)Oc3ccccc3)S(=O)(=O)c3ccccc3)cc12`, -0.23 (inactive).

Regarding `O=c1[nH]c(SCc2ccccc2)nnc1-c1ccccc1`, the z-score was 0.5 (inactive).

Regarding `CC1=NOC(=O)C1C(c1cccc(Br)c1)c1c(C)[nH]n(-c2ccccc2)c1=O` (stereo unspecified), the z-score is -4.75 (inactive). With `CC1=C(C(N)=O)C(c2ccc(F)cc2)n2nnnc2N1` (stereo unspecified) the figure was -0.27 (inactive); with `Cn1c(N2CCCCC2)nc2c1c(=O)n(Cc1ccc(Cl)cc1Cl)c(=O)n2C`, -1.04 (inactive); with `CNC(=O)CSc1nc2ccccc2[nH]1`, 1.43 (inactive). With `O=C1C=C(NNc2ccccc2)CCC1` the figure was 3.26 (active); with `O=C(Nc1ccc(F)cc1)Nc1nnc(C2CC2)s1`, 0.03 (inactive). `Cc1cc(NC(=O)Nc2ccccc2)n(-c2ccccc2)n1`: the z-score was -0.46 (inactive). To `Cn1c(-c2ccccc2)nc2c(c1=O)C1(CCCCC1)Cc1ccccc1-2` belongs -0.41 (inactive); to `Cc1[nH]cc(Br)c(=O)c1OCC(=O)O`, 4.04 (active). As for `N#C/C(=C\N1CCOCC1)S(=O)(=O)Cc1ccc(Cl)cc1`, the z-score was -1.52 (inactive). Consider `COc1nc(NC(C)(C)C)nc(Oc2ccc(=O)[nH]n2)n1`, for which the z-score was -0.91 (inactive). With `CCCCCc1c(C)nc(N2CCN(Cc3ccc4c(c3)OCO4)CC2)[nH]c1=O` the figure was 3.11 (active); with `Cc1cc(-c2cccs2)c2c(N)c(C(=O)c3ccccc3)sc2n1`, 0.82 (inactive). To `CCOc1ccc(-c2cc(O)cc3sc(=O)oc23)cc1` belongs 5.74 (active); to `COc1cc(OC)cc(-c2nc3n(n2)C(c2cccc(OC)c2OC)C2=C(CCCC2=O)N3)c1` (stereo unspecified), -0.15 (inactive); to `CC(=O)C(Cc1ccc([N+](=O)[O-])cc1)(Cc1c(F)cccc1Cl)C(C)=O`, 3.5 (active). To `O=C(NC1(NCc2ccc(Cl)cc2)C(=O)c2ccccc2C1=O)c1ccc(C(F)(F)F)cc1` belongs 0.41 (inactive).

As to `c1ccc(Nc2ncnc3sc(-c4ccccc4)cc23)cc1`, the z-score was 0.51 (inactive).

As to `COc1cc2c(cc1OC)C(c1ccccc1)=NC(C)(C)C2`, the z-score is 0.36 (inactive). To `Oc1ccccc1C1=NN2C(C1)c1cc(Br)ccc1OC2c1ccncc1` (stereo unspecified) belongs 12.7 (active); to `CSc1sc(C(=O)c2ccc(Cl)cc2)c2c1C(=O)CCC2`, -1.08 (inactive). With `CC(C)(C)NC(=S)Nc1ccc(F)c(Cl)c1`, the z-score was 16.8 (inactive).

With `CN(C)S(=O)(=O)N(CC(=O)NC1CC2CCC1C2)c1ccccc1` (stereo unspecified), the z-score is -1.13 (inactive). To `CC1=C(C(=O)OCCc2ccccc2)C(c2cccs2)C2=C(CCCC2=O)N1` (stereo unspecified) belongs 0.14 (inactive); to `CCOc1ccccc1C1Nc2c(C)cccc2-c2cc(C)nn21` (stereo unspecified), 4.42 (active); to `O=C(CSc1nc2ccccc2nc1N1CCOCC1)Nc1ccccc1`, 1.99 (inactive).

`Cc1cccc(NC(c2ccc3c(c2)OCO3)c2ccc3ccc(C)nc3c2O)n1` (stereo unspecified): the z-score was 1.45 (inactive).

(Values after PubChem BioAssay AID1347074 (Center for Chemical Genomics, University of Michigan, 2019).)
